Bioassay records: PubChem BioAssay, National Center for Advancing Translational Sciences (NCATS)
BAZ2B block – blocks human BAZ2B; Potency, µM (top dose mostly 114 µM), without a hit: at the top dose activity change, negative = inhibition, usual class: inhibitors; AlphaScreen BAZ2B-H3K14Ac peptide displacement; 360,000 tested, 4.4% active; AID 504333; also: % is scaled to controls: 0 for no effect and ±100 for the full control effect; nearly all actives have a fitted effect of over 60% in size
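Compounds, titrated to a top concentration of 110 uM, were incubated 30 min at room temperature with preformed BAZ2B/acetyl-K14 H3 peptide complex (50 nM each). Proximity signal was measured by AlphaScreen after 20 min with beads.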
HP1b chromo inh – blocks HP1-beta chromodomain binding to methylated histone tails; P83916; 390,000 tested, 0.56% active; AlphaScreen HP1-beta / biotin-H3K9me3 peptide binding; Potency, µM (top dose mostly 114 µM), for inactives: at the highest dose activity change, negative = inhibition, hits mostly inhibitors; also: nearly all actives have a fitted effect of over 70% in size
Target sequence (P83916 whole entry, looked up): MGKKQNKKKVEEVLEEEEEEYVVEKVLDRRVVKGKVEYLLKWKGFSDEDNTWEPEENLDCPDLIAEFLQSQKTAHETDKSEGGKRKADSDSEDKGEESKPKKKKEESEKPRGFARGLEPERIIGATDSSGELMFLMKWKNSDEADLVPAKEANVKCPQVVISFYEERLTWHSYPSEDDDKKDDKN
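AlphaScreen: HP1-beta (50 nM) preformed 30 min with biotin-H3(1-18)K9me3 peptide (50 nM) in PBS pH 7.4, 0.01% Tween-20. Compound added for 30 min at RT, then streptavidin donor/nickel chelate acceptor beads (10 ug/mL) for 30 min.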
Sfp inh – Sfp phosphopantetheinyl transferase inhibition; Q9F4F7; Biochemical Sfp PPTase activity, qHTS; Potency, µM, without a hit: largest response in the series, negative = inhibition, actives largely listed as inhibitors; 310,000 tested, 3.5% active;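 also: the enzyme is Sfp with the accession as filed and its product quenches rhodamine fluorescence; 0% = enzyme reaction without inhibitor and -100% = no enzyme wells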
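Fluorescence-quenching assay: 15 nM Sfp-PPTase preincubated 15 min at room temperature with compound, then 5 uM rhodamine-CoA and 12.5 uM BHQ-2-labelled YbbR peptide added. Fluorescence (ex 525/em 598 nm) read at start and after 30 min; difference gives rate.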
JMJD2A Tudor inh – JMJD2A Tudor domain (human) inhibition. O75164. AlphaScreen JMJD2A-Tudor / H3K4me3 peptide binding. Potency, µM (doses to about 114 µM), for inactives: at the top dose activity change, negative = inhibition, actives largely listed as inhibitors. 390,000 tested, 4.4% active. AID 504339; also: % is scaled to controls: 0 for no effect and ±100 for the full control effect; nearly all actives have a fitted effect of over 50% in size
G9a inh – inhibitors of human histone lysine methyltransferase G9a; G9a H3K9 monomethylation, AlphaScreen, 2 h; Potency, µM (highest dose often 102 µM), without a hit: at the top dose activity, negative = inhibition, usual class: inhibitors; 350,000 tested, 8.8% active; AID 504332; also: % is scaled to controls: 0 for no effect and ±100 for the full control effect; nearly all actives have a fitted effect of over 75% in size
Target sequence (Q96KQ7 913-1193 limits assumed): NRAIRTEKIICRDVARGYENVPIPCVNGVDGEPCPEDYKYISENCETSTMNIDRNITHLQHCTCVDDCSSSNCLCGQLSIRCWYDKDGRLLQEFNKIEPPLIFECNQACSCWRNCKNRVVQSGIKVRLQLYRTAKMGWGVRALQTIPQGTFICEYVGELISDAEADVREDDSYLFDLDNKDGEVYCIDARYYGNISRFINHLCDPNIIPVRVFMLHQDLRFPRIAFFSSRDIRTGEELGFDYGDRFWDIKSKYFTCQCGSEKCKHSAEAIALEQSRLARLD
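Quantitative HTS format: methyltransferase activity on a biotin-tagged H3K9 peptide is measured by AlphaScreen, using a rabbit anti-monomethyl-H3K9 antibody with streptavidin donor and anti-IgG acceptor beads. Final levels are 20 nM enzyme, 500 nM peptide, 20 uM SAM; 2 h RT.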
L3MBTL1 inh – L3MBTL1 (human) inhibition. Q9Y468. AlphaScreen L3MBTL1–H3K9me1 peptide binding. Potency, µM (series often up to 57.1 µM), without a hit: top-dose activity, negative = inhibition, hits mostly inhibitors. 230,000 tested, 0.66% active; also: % is scaled to controls: 0 for no effect and ±100 for the full control effect; nearly all actives have a fitted effect of over 60% in size
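Displacement of a biotinylated histone H3(1-15) peptide monomethylated at Lys9 (75 nM) from L3MBTL1 (50 nM) was measured by AlphaScreen after a 30 min room-temperature compound incubation; cefsulodin titration served as intraplate control.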
An asterisk follows results filed as active; ? = inconclusive; . = no result shown; [ ] = another dose, or the depositor's remark. Compounds with a hit are over-represented: about 12% of the library has one in this group of screens. Calls follow the shape of the dose curve; as a rule, active = well fitted curve in the direction sought with a large enough effect; inconclusive = small, poorly fitted or top-dose-only effect, or another doubt; inactive = no such curve, though single readings can be large; an effect the other way counts as inactive or inconclusive. Potency is read from the fitted curve at half-maximal effect.

SMILES	BAZ2B block	HP1b chromo inh	Sfp inh	JMJD2A Tudor inh	G9a inh	L3MBTL1 inh
O=C(CC1C(=O)NCCN1Cc1ccc(-c2ccccc2)cc1)NCCCn1ccnc1 (stereo unspecified)	-34.1%	52.7%	16.7%	-28.4%	?	-11.9%
CC(=O)Nc1sc2c(c1C#N)CCC2	-11.4%	33.3%	-20.9%	-4.8%	-26.2%	2.6%
COc1cccc(/C=N/Nc2ncnc(N)c2[N+](=O)[O-])c1OC	9.5%	-22.4%	44.7µM*	?	?	.
CN(C)c1nc(N)c([N+](=O)[O-])c(N2CCCCCC2)n1	-21.1%	37.7%	1.2%	-23.5%	-1.7%	.
CCC1C(O)=C(c2ccccn2)C(=N)N1c1ccccc1 (stereo unspecified)	?	24.8%	-12.1%	-20.8%	22.4µM*	-4.2%
CCn1c(-c2cc(-c3cc(C)ccc3C)nc3ccccc23)n[nH]c1=S	?	15.2%	-6.2%	56.2µM*	28.2µM*	-1.0%
Cc1cc(C(=O)OCC(=O)NC2CCCC2)c2ccccc2n1	-3.7%	26.6%	.	-13.8%	-1.3%[0.501 µM]	2.0%
CCOC(=O)c1c(NC(=O)c2noc3c2CCCC3)sc(C)c1C	-2.6%	.	31.6µM*	.	28.2µM*	4.0%
COc1cc2oc(=O)c(CC(=O)N3CCCCC3)c(C)c2cc1OC	-12.5%	22.2%	.	-12.2%	-30.6%[59 µM]	.
COC(=O)C(NC(=O)c1ccccc1C(=O)O)c1ccc2ccccc2c1 (stereo unspecified)	-16.9%	59.9%	7.2%	-2.8%	70.8µM*	.
CC(=O)Nc1sc2c(c1C#N)CCCCC2	18.6%	34.1%	-5.6%	-11.7%	2.0%[59 µM]	29.6%
CN(C)S(=O)(=O)c1cc(NC(=O)CN2CCOCC2)ccc1Cl	-5.4%	-0.6%	23.8%	14.1µM*	23.0%	2.9%
C=CCSC1=Nc2cc(OC)c(OC)cc2C2=NC(=O)CN12	-18.9%	27.6%	-10.0%	-16.3%	50.1µM*	0.5%
Cc1c(C#N)c2ccccc2n1CC(=O)N1CCCC1	31.6%	?	3.5%	79.4µM*	21.0%[12.7 µM]	37.4%
COc1cccc(-n2cc3c(=O)n(C)c(=O)n(C)c3c2)c1	?	26.9%	-14.6%	-5.8%	35.5µM*	4.4%
C[N+]1(CC(=O)OCCCc2ccccc2)CCCC1	56.2µM*	21.1%	0.8%	?	10µM*	-1.1%
COc1ccc(S(=O)(=O)N2CCC(C(=O)NC(c3nc4ccccc4[nH]3)C(C)C)CC2)cc1 (stereo unspecified)	13.0%	25.8%	.	-14.8%	-9.9%[12.7 µM]	0.6%
CCCN1CNc2c(c(=O)[nH]c(=S)n2CCC)C1	.	20.2%	.	-24.5%	.	.
O=C(Cc1ccccc1[N+](=O)[O-])OCC(=O)c1c[nH]c2ccccc12	-9.2%	10.7%	.	-25.3%	-45.2%	-5.4%
CCOc1ccccc1CNC(=O)C1=C(C)C(=O)OC12CCN(C(C)=O)CC2	6.6%	35.5%	.	6.3%	0.5%[59 µM]	.
COc1ccc(CCNC(=O)c2cnn(-c3ccc(F)cc3)c2C2CCN(C(=O)OC(C)(C)C)CC2)cc1OC	3.3%[57.1 µM]	-6.6%	.	-24.9%	-44.2%[59 µM]	.
CCC(=O)Nc1sc2c(c1C#N)CCC2	-13.7%	-0.8%	-0.4%	89.1µM*	17.0%	.
COc1cccc(/C=N/Nc2ncc(C)c(=O)[nH]2)c1OC	-2.4%	23.9%	-5.2%	-8.9%	31.6µM*	.
Cc1cccc(NC(=S)N/N=C/c2c[nH]c3ccccc23)c1	50.1µM*	?	1.4%	?	-20.8%[59 µM]	-20.2%
CC1CCN(S(=O)(=O)c2ccc3nc(N4CCN(c5ccc(F)cc5)CC4)ccc3c2)CC1	-0.7%	44.1%	.	9.4%	-3.0%[59 µM]	.
SMILES	BAZ2B block	HP1b chromo inh	Sfp inh	JMJD2A Tudor inh	G9a inh	L3MBTL1 inh
COc1cc(CNC(C)(C)CO)cc(Br)c1OCc1ccccc1	-4.5%	-0.4%	4.9%	-15.8%	8.9%[59 µM]	10.4%
O=C(N/N=C\c1ccccn1)c1ccccc1O	-1.1%	31.5%	?	?	42.7%	.
C=CCOc1ccc(CN(C)CC(=O)Nc2ccc3c(c2)CCC3)cc1	50.1µM*	-20.0%	-6.6%	14.1µM*	14.1µM*	18.6%
O=C(COCc1cc(-c2ccc(F)cc2)on1)Nc1cc(F)ccc1F	6.9%	69.1%	.	18.3%	4.6%[59 µM]	.
CCOC(=O)Cc1cc(=O)c2c(=O)n(-c3ccccc3)[nH]c2[nH]1	-35.7%	30.9%	20.9%	?	-24.0%[59 µM]	?
CCn1c(=S)[nH]c2cc(C(=O)O)ccc21	-11.8%	.	?	.	44.7µM*	.
Cc1ccc(C)c(OCCC(=O)N(C)CC(=O)Nc2c(C)cccc2C)c1	9.7%	32.2%	.	2.9%	-7.3%[2.33 µM]	2.3%
O=C(Cn1c2ccccc2c(=O)c2ccccc21)N/N=C/c1ccc(N2CCCC2)c([N+](=O)[O-])c1	7.9%	-1.0%	-10.9%	-24.7%	-26.7%	-6.6%
CC(NCc1ccc2c(c1)OCO2)C(=O)NC1CCCCC1 (stereo unspecified)	-17.2%	10.5%	14.0%	?	8.9%	-1.0%
C/C(=N\NC(=O)c1cc(C2CC2)nc2ccccc12)c1ccc(C)s1	-9.9%	35.9%	-8.3%	-2.8%	39.8µM*	.
Fc1ccccc1/C=N/Nc1nc2ccccc2o1	11.3%	27.3%	?	-5.7%	25.7%	.
C=CCSc1nc2ccccc2n1S(=O)(=O)c1ccc(Cl)cc1	.	22.8%	.	-36.0%	.	.
CCOC(=O)c1c(NC(=O)c2cc(-c3ccccc3OC)on2)sc(C)c1C	-2.7%	?	.	-18.4%	2.82µM*	.
Nn1c(Cc2ccccc2F)nnc1SCn1nnc2ccccc2c1=O	10.1%	58.9%	3.4%	-12.9%	25.1µM*	-5.3%
COc1ccccc1/C=C/C=N\N1CCN(Cc2ccccc2Cl)CC1	39.8µM*	?	22.4µM*	20µM*	14.1µM*	-16.8%
CCC1(CC)NC(=O)N(CC(=O)Nc2sc3c(c2C(N)=O)CCC3)C1=O	50.1µM*	5.4%	-14.8%	?	-2.1%[12.7 µM]	.
O=C(/C=C/c1ccc(Br)o1)NCCCN1CCOCC1	?	17.2%	17.8µM*	-9.5%	22.4µM*	.
Oc1ccc(/C=N/Nc2cccc3cccnc23)c(O)c1	-10.0%	-10.9%	?	?	5.62µM*	?
C=C1C(CCl)(CCl)C2(Cl)C(Cl)C(Cl)C1(Cl)C2(Cl)Cl (stereo unspecified)	.	.	-18.3%	.	?	.
COc1ccccc1CNC(=O)CCC1N=C2c3ccccc3N=C(SCc3ccc(Cl)cc3)N2C1=O (stereo unspecified)	-13.9%	11.2%	.	-4.7%	-17.0%[59 µM]	.
O=c1[nH][nH]c(C(F)(F)F)c1/C=N/N1CCOCC1	-28.9%	23.2%	-7.5%	-15.1%	39.8µM*	1.4%
